Laboratory results as given in PubChem BioAssay AID1467 (National Center for Advancing Translational Sciences (NCATS), 2008).
Hit rate of the full screen: of about 230,000 compounds, fewer than 10 were called active. The call rests on the fitted dose curve; in most records, active means well fitted curve in the direction sought with a large enough effect; inconclusive means small, poorly fitted or top-dose-only effect, or effect the other way, or another doubt; inactive means no such curve, though single readings can be large or run the other way. A selection follows.

Target: Alpha-galactosidase A (Homo sapiens) (UniProt P06280)
Assay: qHTS Assay for Inhibitors of Human alpha-Galactosidase at pH 4.5.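 Further: 0% = full activity with enzyme and -100% = basal without enzyme.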
Conditions: purified enzyme, 4-MU-alpha-Gal fluorescence; series mostly up to 105 µM; activity change, negative = inhibition: at the top concentration
Source text: NIH Chemical Genomics Center [NCGC]
NIH Molecular Libraries Probe Production centers Network [MLPCN]
Assay Submitter (PI): Wei Zheng
Alpha-galactosidase is a homodimeric glycoprotein that hydrolyzes the terminal alpha-galactosyl moieties from glycolipids and glycoproteins. Deficiency of this enzyme results in Fabry Disease with progressive accumulation of globotriaosylceramide and other glycosphingolipids in vascular endothelial cells that causes renal failure, myocardial infarction and stroke, and premature death in patients. It has been reported that the improper folding and trafficking of alpha-galactosidase resulting from the genetic mutations may account for a significant numbers of Fabry patients. […] We optimized this alpha-galactosidase assay in 1536-well plate format for identifying the novel small molecule inhibitors with the structures other than the sugar analogs in order to develop the new pharmacological chaperones. Although this assay has the same protocol as PubChem AID 992, this is a separate project and, therefore, is published as a separate assay
NCGC Assay Protocol Summary:
This is a fluorogenic enzyme assay with 4-Methylumbelliferyl alpha-D-galactopyranoside as the substrate and human […] as the enzyme preparation. Upon the hydrolysis of this fluorogenic substrate, the resulting product, […]. 4-Methyllumbelliferone, can be excited at 365 nm and emits at 440 nm. This fluorescence which can be detected by a standard fluorescence plate reader. Data were normalized to the controls for basal activity (without enzyme) and 100% activity (with enzyme). In the AC50 values were determined from concentration-response data modeled with the standard Hill equation.
Assay buffer: 50 mM citric acid (titrated with potassium phosphate to pH 4.5), 0.005% Tween-20, pH 4.5. (pH 4.5 is an optimal condition for this enzyme assay)
1536-well assay protocol for the human alpha-galactosidase:
(1) Add 2 ul/well of enzyme (12 nM final)
(2) Add 23 nL compounds in DMSO solution. The final titration was 0.7 nM to 77 uM.
(3) Add 1 ul of substrate (400 uM final)
(4) Incubate at room temperature for 20 min.
(5) Add 2 ul stop solution (1M NaOH and 1M Glycine mixture, pH 10)
(6) Detect the assay plate in a ViewLux plate reader (PerkinElmer) with Ex=365 nm and Em=440nm.
Keywords: MLSMR, MLPCN, NIH Roadmap, qHTS, NCGC, : Alpha-galactosidase, Fabry Disease, pharmacological chaperone, chaperone therapy

Alpha-galactosidase A (Homo sapiens), sequence (P06280 whole entry, looked up): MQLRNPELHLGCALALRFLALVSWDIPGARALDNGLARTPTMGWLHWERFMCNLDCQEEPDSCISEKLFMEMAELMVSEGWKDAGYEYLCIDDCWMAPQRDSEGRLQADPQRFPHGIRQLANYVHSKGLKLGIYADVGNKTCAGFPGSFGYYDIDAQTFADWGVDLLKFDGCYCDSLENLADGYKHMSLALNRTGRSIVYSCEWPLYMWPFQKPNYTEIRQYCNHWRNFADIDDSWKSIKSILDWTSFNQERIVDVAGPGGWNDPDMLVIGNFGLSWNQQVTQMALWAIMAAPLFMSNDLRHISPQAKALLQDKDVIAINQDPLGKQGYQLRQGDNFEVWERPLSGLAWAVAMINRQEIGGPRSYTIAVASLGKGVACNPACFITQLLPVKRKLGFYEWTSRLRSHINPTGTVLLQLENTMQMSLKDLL

Activity change, negative = inhibition, inactive:
C=C1c2cccc(OC)c2O[C@H](C(=O)OCC)[C@@H]1CCCCCC -12.3%
C=CCn1c2ccccc2c2nnc(SCc3[nH]c(=O)[nH]c3C(=O)CCCCC(=O)OCC)nc21 6.4%
O=C(COC(=O)CNC(=O)c1ccccc1F)NCC(F)(F)F 2.03%
COC(=O)C1=C(C(=O)OC)[C@@H]2N(C)c3ccccc3[C@@]23C[C@@H](C(=O)OC)N(S(=O)(=O)c2ccc(Br)cc2)C3=N1 -2.66%
O=C(NCCCN1CCOCC1)c1cc2c(s1)CCC2 -4.48%
CCOc1ccc(C2NC(=S)NC3=C2CCc2ccccc23)cc1 (stereo not drawn) -7.19%
COc1cc(OC)c2c(-c3cccc(-c4cccc(N)c4)c3)cc(=O)oc2c1 -6.01%
Cc1ccc(NC(=O)O[C@@H]2C(=O)c3cc(Br)ccc3O[C@H]2c2ccc3c(c2)OCO3)cc1Br -0.736%
CC1=C(C)CC(C(=O)NNC(=O)c2ccccc2O)C(C(=O)O)C1 (stereo not drawn) 8.41%
O=S(=O)(Cc1noc(-c2ccc(OC(F)(F)F)cc2)n1)c1ccc(F)cc1 -3.61%
COc1cc(CNCCN(C)C)ccc1OCc1c(F)cccc1Cl 7.26%
Clc1ccc(-c2csc(-c3ccncc3)n2)cc1 0.359%
CCOc1cc(N2CCOCC2)c(OCC)cc1NC(=O)c1ccc(C)s1 3.82%
NC1CCN(O)C1=O (stereo not drawn) -1.41%
COc1ccc(S(=O)(=O)N(C)C)cc1NC(=O)CSc1ncccn1 -1.38%
O=C(COc1ccccc1)N1CCN=C1SCc1cccc(F)c1 -1.66%
CC(=O)/C(C)=N/O 6.05%
CCO[C@H]1OC(C(=O)N2CCN(Cc3ccccc3)CC2)=C[C@@H](c2cn(C(C)=O)c3ccccc23)[C@@H]1CCCO -8.17%
C=C/C1=C/Cc2ccccc2[C@H](C[N+](=O)[O-])C(C(=O)OC)(C(=O)OC)C1 -2.03%
NNC(=O)c1oc2nc(-c3ccccc3)cc(-c3ccco3)c2c1N -5.28%
S=C(NCCCc1cnc[nH]1)NCCCN(Cc1ccc(Cl)c(Cl)c1)c1ccc(Br)cn1 -6.2%
Cc1cccc([C@H]2[C@@H]3C=CC[C@@H](C)[C@@H]3C(=O)N2Cc2ccccc2)c1 -2.93%
CCN(CCn1cccn1)C(=O)CC1C(=O)NCCN1Cc1cccc(OC)c1OC (stereo not drawn) -3.26%
O=[N+]([O-])c1ccc(N2CCNCC2)cc1NCc1cccnc1 -23.8%
S=C(NNC(=S)NC1CC2C=CC1C2)NC1CC2C=CC1C2 (stereo not drawn) -8.67%
COC(=O)N1C(/C=C/C=C/c2ccc(OC)cc2)=Cc2ccccc2C1CC(C)=O (stereo not drawn) -1.09%
COc1ccc(C(=O)COC(=O)c2nn(C)c(=O)c3ccccc23)c(OC)c1 -26.1%
COc1cccc(NC(=S)NCc2ccco2)c1 -7.84%
Cn1c(SCC(=O)NC2CCCCC2)nnc1-c1ccc(N)cc1 -1.25%
COC(=O)C1=C(C(=O)OC)[C@@H]2N(C)c3ccccc3[C@@]23C[C@@H](C(=O)OC)N(S(=O)(=O)c2cccs2)C3=N1 -0.375%
CN1CCC(=NNC(=O)CN(c2cccc(Cl)c2)S(C)(=O)=O)CC1 -0.661%
NC(=O)CC(NC(=O)Cc1cccc2ccccc12)c1ccc(NCc2cc(F)ccc2F)c([N+](=O)[O-])c1 (stereo not drawn) 10.4%
N#Cc1cccc(CS(=O)(=O)c2nnnn2-c2cc(C(F)(F)F)cc(C(F)(F)F)c2)c1 -8.23%
Cc1cc(C(=O)COC(=O)CNC(=O)c2ccc(F)cc2)c(C)n1Cc1ccco1 1.82%
OCCC1CN(Cc2ccc3nsnc3c2)CCN1C1CCCCC1 (stereo not drawn) -12.3%
Cc1cc(C)cc(N(CC(=O)NCCSCc2ccco2)S(C)(=O)=O)c1 0.74%
CC1CCN(c2c(NCc3ccc(C(=O)NCc4ccccc4)cc3)c(=O)c2=O)CC1 -4%
CNC(=O)c1ccc(NC(=O)c2cccc(C(F)(F)F)c2)cc1 -1.3%
Nc1ccc(OCC(O)C[n+]2ccc(CCS(=O)(=O)[O-])cc2)cc1 (stereo not drawn) 5.66%
Cc1cccc2c1N(CCOc1ccccc1)C(=O)C2=O -14.8%
CN1C(=O)/C(=C\c2ccc(-c3ccccc3)o2)SC1=S 4.38%
C/C(=N\NC(=O)c1cccc(N2CCCC2=O)c1)c1ccc(N)cc1 0.376%
CC(C)(C)Nc1c(-c2cccs2)nc2ccccn12 5.51%
Cc1csc(-c2coc3cc(O[C@@H]4O[C@H](CO)[C@@H](O)[C@@H](O)[C@H]4O)ccc3c2=O)n1 -1.54%
c1ccc2c(c1)CSc1sccc1C2=C1CCNCC1 7.6%
CC(=O)CC(c1ccccc1)C1C(=O)Oc2ccccc2C1=O (stereo not drawn) -1.34%
COC(=O)C1=C(C(=O)OC)[C@@H]2N(Cc3ccccc3)c3ccccc3[C@@]23C[C@@H](C(=O)OC)N(S(=O)(=O)c2ccc(C(F)(F)F)cc2)C3=N1 -8.58%
O=C(NCCN1CCOCC1)c1ccc2c(c1)N(Cc1ccc(Cl)cc1)CCS2 19.9%
C/C=C(\C)C(=O)OC1C(OC(=O)C2(C)OC2C)c2cc3ccc(=O)oc3cc2OC1(C)C (stereo not drawn) -3.44%
CNC(=S)N1CCC(NC(=O)C(Cc2ccc(F)cc2)NC(C)=O)CC1 (stereo not drawn) 2.08%
Cc1oc2cc([N+](=O)[O-])c(O)c([N+](=O)[O-])c2c1C(=O)c1ccc(Br)cc1 0.458%
CCc1ccc(NC(=O)C(=O)N/N=C(\C)CC(=O)NCCOC)cc1 3.4% [at 21.1 µM]
CCOc1ccc(NC(=O)c2ccc(CSc3nnnn3C)cc2)cc1 5.27%
COC(=O)C1=C(C(=O)OC)[C@@H]2Nc3ccccc3[C@@]23C[C@@H](C(=O)OC)N(S(=O)(=O)c2ccc([N+](=O)[O-])cc2)C3=N1 -1.19%
COc1ccc(Nc2ncnc3ccc(OC)cc23)cc1 -4.49%
C[N+]1(CC(O)COc2ccccc2)CCN(C(=O)c2ccc([N+](=O)[O-])cc2)CC1 (stereo not drawn) -12.9%
C/C=C(\C)C(=O)O[C@H]1CC(C)=C2C(=O)C=C(C)C2[C@@H]2OC(=O)[C@@](C)(OC(=O)C=C(C)C)C21 (stereo partly drawn) 0.518%
Cc1nc(SCc2ccc(F)cc2)c([N+](=O)[O-])[nH]1 -11%
C=CCN1C(=O)C(Cc2ccc(OCC)cc2)SC1=Nc1ccc(C(=O)O)cc1 (stereo not drawn) -0.326%
Cc1ccc(C)c(-n2nnnc2SCC(=O)c2c(N)n(C)c(=O)n(C)c2=O)c1 7.01%
COc1ccc2c(c1)O[C@@H](c1ccc3c(c1)OCO3)[C@H](OC(=O)NCc1ccco1)C2=O -8.2%
Cc1cn(C2OC[C@@H](O)[C@@H]2CO)c(=O)[nH]c1=O (stereo partly drawn) -5.03%
Brc1ccc(C2=NCCC(c3ccccc3)O2)cc1 (stereo not drawn) -0.0967%
C[C@@H]1C(c2ccc(F)cc2)=NN(c2ccc(Br)cc2)[C@H]1C(=O)N1CCOC1=O 1.05%
Cc1csc(SCC(=O)Nc2sccc2C#N)n1 1.25%
COC(=O)c1ccc(S(=O)(=O)N(CCO)Cc2ccccc2)n1C 1.9%
Nc1nc(C23CC4CC(CC(C4)C2)C3)cs1 -0.438%
CN(CCc1cn[nH]c1)C(=O)CC1C(=O)NCCN1Cc1cccc(Oc2ccccc2)c1 (stereo not drawn) 7.92%
Cc1cc(C)nc(SC2CCCCC2NS(=O)(=O)c2ccc(Cl)cc2)n1 (stereo not drawn) -10.7%
Cc1ccc(S(=O)(=O)N2CCC(C(=O)OCC(=O)N3CC(=O)Nc4ccccc43)CC2)cc1 -0.506%
Cc1ccc(C2CC(c3cccc(NS(C)(=O)=O)c3)=NN2S(C)(=O)=O)cc1 (stereo not drawn) 10.3%
CCOC(=O)C1=C(C)c2ccccc2OC1(C)C(=O)OCC (stereo not drawn) -6.68%
Cc1cccc(NC(=S)NCc2ccc3[nH]c4c(c3c2)CCCC4)c1 -1.22%
COc1ccc(-c2c(C)cc3oc(=O)cc(-c4ccccc4)c3c2C)cc1OC -21.7%
OC[C@H]1O[C@@H](n2cnc3c(NC4CCCC4)ncnc32)[C@H](O)[C@H]1O 0.0639%
COC1(C2=NCCN2)COc2ccccc2O1 (stereo not drawn) -0.194%
COC(C)C(C(=O)OCC1=CCN2CC[C@H](O)[C@@H]12)C(C)C (stereo partly drawn) -7.37%
COc1ccc(-c2nc3c(c4c2C[C@H](c2ccccc2)OC4)CN(C(=O)c2ccco2)CC3)c(C)c1 9.81%
CCn1c(SCC(=O)Nc2ccc(C)cc2)nc2nc3c(cc2c1=O)CCCC3 0.427%
Cc1cc(N)n(-c2ccc(S(=O)(=O)N3CCCC3)cc2[N+](=O)[O-])n1 8.19%
Cc1cc(Cl)ccc1OCc1nc(-c2ccncc2)no1 -7.26%
CC(C)(C)NS(=O)(=O)CC12CCC(CC1=O)C2(C)C (stereo not drawn) -2.78%
CCn1c(SCc2ccccc2)nc2c(c1=O)SCC2 -18.3%
COc1ccc(-c2nc3c(c4c2C[C@H](c2ccccc2)OC4)CN(C(=O)C2CC2)CC3)c(C)c1 -7.05%
C=CCN1c2ccccc2[C@]23C[C@@H](C(=O)OC)N(S(=O)(=O)c4ccc([N+](=O)[O-])cc4)C2=NC(C(=O)OC)=C(C(=O)OC)[C@H]13 -4.09%
O=C(CSc1cccc[n+]1[O-])c1ccc(Cl)cc1 3.17%
O=C(NCc1cccnc1)c1cnc2ccccc2n1 1.77%
CCCCS(=O)(=O)N1C2=NC(C(=O)OC)=C(C(=O)OC)[C@@H]3N(Cc4ccccc4)c4ccccc4[C@]23C[C@H]1C(=O)OC 7.1%
Nn1c(SCC(=O)Nc2nccs2)nncc1=O -6.09%
O=c1[nH]c(SCc2cccc(F)c2)nc2ccccc12 0.781%
COc1ccc(/C=N/OCC(=O)N(Cc2ccccc2)c2ccccc2C(=O)O)cc1 -13.4%
O=C(COc1cccc(F)c1)Oc1ccc(C(=O)c2ccccc2)cc1 1.38%
COc1ccc(-c2nc3c(c4c2C[C@H](c2ccccc2)OC4)CN(S(=O)(=O)c2c(C)noc2C)CC3)c(C)c1 11.4%
